PubChem BioAssay (NCI)
About 83,000 compounds went through this panel and 20% of them were active in at least one assay; those are over-represented in the sample as a whole.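 Values shown are percent growth following 48 h exposure of cells in 96-well plates to a single concentration of compound; below 10 was considered active.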 A number with no mark means an inactive call. Active and inactive are the calls of the source.

Key:
Experiment in all cases: NCI-60 one-dose screen, 48 h (100 = growth as untreated, 0 = no growth, -100 = all killed)
[1] = test system: DU-145 prostate; conditions: 10 µM
[2] = test system: K-562 leukemia; conditions: 10 µM
[3] = test system: MALME-3M melanoma; conditions: 10 µM
[4] = test system: MDA-MB-231 breast; conditions: 10 µM
[5] = test system: RXF 393 renal; conditions: 10 µM
[6] = test system: SF-268 CNS; conditions: 10 µM
[7] = test system: SF-295 CNS; conditions: 10 µM
[8] = test system: SF-539 CNS; conditions: 10 µM
[9] = test system: UACC-257 melanoma; conditions: 10 µM
[10] = test system: M14 melanoma; conditions: 10 µM
[11] = test system: HCT-15 colon; conditions: 10 µM
[12] = test system: HT29 colon; conditions: 10 µM
[13] = test system: SNB-75 CNS; conditions: 10 µM
[14] = test system: SNB-19 CNS; conditions: 10 µM
[15] = test system: U251 CNS; conditions: 10 µM
[16] = test system: PC-3 prostate; conditions: 10 µM
[17] = test system: SK-MEL-5 melanoma; conditions: 10 µM
[18] = test system: UACC-62 melanoma; conditions: 10 µM unless noted
[19] = test system: LOX IMVI melanoma; conditions: 10 µM
[20] = test system: SK-MEL-28 melanoma; conditions: 10 µM

Structure (SMILES)	growth [1] [%]	growth [2]	growth [3]	growth [4]	growth [5] [%]	growth [6] [%]	growth [7]	growth [8]	growth [9]	growth [10] [%]	growth [11]	growth [12] [%]	growth [13] [%]	growth [14] [%]	growth [15]	growth [16]	growth [17]	growth [18] [%]	growth [19]	growth [20] [%]
C=CC[N+](C)(C)C	120	102%	98.8%	108%	100	112	-10.9% (active)	98.1%	101%	107	98.7%	104	94.3	98.7	101%	97.6%	105%	102	92.2%	107
CC(=O)c1c[nH]c2ccccc12	124	103%	95.2%	114%	104	113	100%	105%	104%	102	101%	118	88.1	105	95.7%	86.1%	103%	97.5	102%	103
CC12CC3CC1C(C(=O)O2)C3C(=O)O (stereo not given)	106	95.6%	94.2%	109%	109	99.2	101%	97.4%	92.1%	117	104%	98.9	102	98.6	103%	101%	104%	98.3	99.7%	106
O=c1[nH]cc(Cl)cc1O	96.8	48%	91.2%	77.8%	107	79	82.4%	96%	92.3%	86.6	64.4%	97.3	93.1	105	88.6%	82.2%	86.6%	40.5	65.5%	105
O=C(CCl)N1CCN(C/C=C/c2ccccc2)CC1	110	88.1%	83%	100%	86.4	87.7	105%	104%	85.8%	90.1	86.3%	79.2	92.6	95.2	90.7%	89%	86.6%	76.6	2.58% (active)	94.4
COc1ccccc1NC(=O)c1cc2cc(Br)ccc2cc1O	27	7.54% (active)	-1.45% (active)	3.51% (active)	39	17.8	11.3%	0.0916% (active)	-21% (active)	19.6	7.97% (active)	72.8	12.4	27.3	8.67% (active)	-35.3% (active)	-74.6% (active)	24.3	3.26% (active)	34.6
O=C(O)C(Cc1ccccc1)C(=O)O	113	108%	115%	104%	104	110	98.1%	102%	108%	104	103%	123	95.9	106	108%	94%	89.6%	101	100%	113
CCOC(=O)C(O)C(O)C(=O)OCC (stereo not given)	106	102%	106%	110%	125	102	104%	109%	106%	104	99.1%	105	99	103	102%	98%	97.5%	102	99.8%	106
Cc1ccc(C(=O)N/N=C/c2ccc3c(c2)OCO3)cc1	112	73.3%	108%	90.5%	102	96	115%	103%	115%	93	91.6%	104	95.8	96.7	101%	82.8%	100%	76.3	89.1%	107
S=c1[nH]ccn1-c1ccccc1Cl	106	101%	120%	120%	114	108	100%	103%	22.9%	108	107%	104	95.4	102	99.2%	95.2%	112%	107	100%	101
Cc1cc(Cc2cc(C)c(N)cc2N)c(N)cc1N	105	101%	95.2%	83.9%	103	90.9	104%	103%	85.3%	101	103%	95.9	91.4	96.3	88.9%	85.4%	91.9%	95.5	87.3%	112
O=[N+]([O-])c1ccc(-c2ncc(-c3ccc(Br)cc3)o2)cc1	112	97.3%	125%	119%	106	107	98.3%	101%	74.1%	109	96.5%	98.3	122	99.9	95.8%	89.8%	89.4%	93.3	104%	114
CC(=O)OC1CC2C(C)(C)OC3CC(=O)OCC32C2CCC3(C)C(=CCC3c3ccoc3)C12C (stereo not given)	92.5	95.5%	85.2%	115%	105	98.6	107%	104%	72.7%	115	108%	102	97	101	107%	105%	92.5%	72.1	98.4%	86.9
Cc1cc(C(C)(C)C)cc(C)c1Br	121	111%	135%	108%	113	102	103%	94.9%	105%	98.5	109%	113	94.6	106	113%	75.3%	111%	108	96.1%	109
C=C[Si](OC(C)=O)(OC(C)=O)OC(C)=O	116	98.7%	85.6%	118%	117	99.4	96.9%	96.8%	105%	99.5	103%	101	95.5	109	100%	91.6%	104%	116	98.4%	104
O=C(O)C(O)c1ccccc1 (stereo not given)	106	111%	99.9%	107%	102	98.8	107%	94%	102%	97.8	113%	115	94.8	108	103%	97.3%	101%	107	94.2%	107
